From PubChem BioAssay AID1159580 (chemical genetic matrix, 2015)
The campaign covered roughly 5,500 compounds. About 2,000 (36%) were called active. Not shown: some 18% with an inconclusive outcome. Cut-off read from the data, not from the text of the source: active = normalized growth mostly below about 0.91 (no sharp cut-off); inconclusive = no clear call, values can overlap the other calls; inactive = mostly above about 0.92. The list shows a part of the results.

Assay: chemical genetic growth profiling, strain panel (AID 1159580);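 note: tested at 20 µM; growth read once vehicle control cultures reached saturation at 30 °C; 1 = growth at the plate median or of vehicle wells; lower values mean less growth of the strain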
Details: growth OD

Measured: normalized growth

COc1c(C)c2c(c(C)c1Cl)Oc1c(Cl)c(OC)c(Cl)c(C)c1C(=O)O2
inactive: S. cerevisiae deletion strains, locus YAL013W, strain DEP1, active compounds read low 0.992 | S. cerevisiae deletion strains, locus YBR021W, strain FUR4, active compounds read low 1.05 | S. cerevisiae deletion strains, locus YBR229C, strain ROT2, active compounds read low 1.01 | S. cerevisiae deletion strains, locus YCL029C, strain bik1, active compounds read low 1.02 | S. cerevisiae deletion strains, locus YDL035C, strain GPR1, active compounds read low 1.01 | S. cerevisiae deletion strains, locus YDL074C, strain BRE1, active compounds read low 1 | S. cerevisiae deletion strains, locus YDL101C, strain DUN1, active compounds read low 1.01 | S. cerevisiae deletion strains, locus YDL134C, strain PPH21, active compounds read low 1.01 | S. cerevisiae deletion strains, locus YDL185W, strain tfp1, active compounds read low 1.02 | S. cerevisiae deletion strains, locus YDL192W, strain arf1, active compounds read low 1.02 | S. cerevisiae deletion strains, locus YDR101C, strain arx1, active compounds read low 1.01 | S. cerevisiae deletion strains, locus YDR150W, strain NUM1, active compounds read low 1.02 | S. cerevisiae deletion strains, locus YDR162C, strain NBP2, active compounds read low 0.987 | S. cerevisiae deletion strains, locus YDR318W, strain mcm21, active compounds read low 1.03 | S. cerevisiae deletion strains, locus YDR388W, active compounds read low 1.01 | S. cerevisiae deletion strains, locus YDR502C, strain sam2, active compounds read low 1.01 | S. cerevisiae deletion strains, locus YEL061C, strain CIN8, active compounds read low 1.01 | S. cerevisiae deletion strains, locus YER110C, active compounds read low 1.02 | S. cerevisiae deletion strains, locus YER155C, strain BEM2, active compounds read low 1.01 | S. cerevisiae deletion strains, locus YER167W, strain BCK2, active compounds read low 1.03 | S. cerevisiae deletion strains, locus YGL078C, strain dbp3, active compounds read low 1.01 | S. cerevisiae deletion strains, locus YGL086W, strain mad1, active compounds read low 1.02 | S. cerevisiae deletion strains, locus YGL248W, strain PDE1, active compounds read low 1.02 | S. cerevisiae deletion strains, locus YGR078C, strain PAC10, active compounds read low 1.01 | S. cerevisiae deletion strains, locus YGR135W, strain pre9, active compounds read low 1 | S. cerevisiae deletion strains, locus YGR229C, strain SMI1, active compounds read low 0.991 | S. cerevisiae deletion strains, locus YGR252W, strain gcn5, active compounds read low 1.05 | S. cerevisiae deletion strains, locus YHR030C, strain SLT2, active compounds read low 1.02 | S. cerevisiae deletion strains, locus YHR079C, strain IRE1 (second series), active compounds read low 1.03 | S. cerevisiae deletion strains, locus YHR094C, strain hxt1, active compounds read low 1.01 | S. cerevisiae deletion strains, locus YHR129C, strain ARP1, active compounds read low 1.02 | S. cerevisiae deletion strains, locus YHR200W, strain rpn10, active compounds read low 1.02 | S. cerevisiae deletion strains, locus YIL066C, strain RNR3, active compounds read low 1 | S. cerevisiae deletion strains, locus YIL073C, strain SPO22, active compounds read low 1.08 | S. cerevisiae deletion strains, locus YIL125W, strain kgd1, active compounds read low 1.02 | S. cerevisiae deletion strains, locus YIR030C, strain dcg1, active compounds read low 1.01 | S. cerevisiae deletion strains, locus YJL095W, strain BCK1, active compounds read low 1.02 | S. cerevisiae deletion strains, locus YJL134W, strain LCB3, active compounds read low 1.01 | S. cerevisiae deletion strains, locus YJL168C, strain set2, active compounds read low 1.01 | S. cerevisiae deletion strains, locus YJL187C, strain SWE1 (second series), active compounds read low 1.01 | S. cerevisiae deletion strains, locus YJR043C, strain POL32, active compounds read low 1.04 | S. cerevisiae deletion strains, locus YJR075W, strain HOC1, active compounds read low 1.01 | S. cerevisiae deletion strains, locus YKL009W, strain mrt4, active compounds read low 1.03 | S. cerevisiae deletion strains, locus YKL068W, active compounds read low 1.01 | S. cerevisiae deletion strains, locus YKL085W, strain MDH1 (second series), active compounds read low 1.02 | S. cerevisiae deletion strains, locus YKL085W, strain MDH1, active compounds read low 1.02 | S. cerevisiae deletion strains, locus YKL190W, strain CNB1, active compounds read low 1.01 | S. cerevisiae deletion strains, locus YKR001C, strain vps1, active compounds read low 1.03 | S. cerevisiae deletion strains, locus YLR039C, strain RIC1, active compounds read low 1.06 | S. cerevisiae deletion strains, locus YLR058C, strain SHM2, active compounds read low 1.02 | S. cerevisiae deletion strains, locus YLR102C, strain apc9, active compounds read low 1.01 | S. cerevisiae deletion strains, locus YLR262C, strain YPT6, active compounds read low 1.02 | S. cerevisiae deletion strains, locus YLR268W, strain sec22, active compounds read low 0.997 | S. cerevisiae deletion strains, locus YLR330W, strain CHS5, active compounds read low 1.02 | S. cerevisiae deletion strains, locus YLR342W, strain FKS1 (second series), active compounds read low 1.08 | S. cerevisiae deletion strains, locus YLR371W, strain rom2, active compounds read low 1.02 | S. cerevisiae deletion strains, locus YLR418C, strain cdc73, active compounds read low 0.989 | S. cerevisiae deletion strains, locus YML016C, strain PPZ1, active compounds read low 1.01 | S. cerevisiae deletion strains, locus YML032C, strain rad52, active compounds read low 1.03 | S. cerevisiae deletion strains, locus YML124C, strain tub3, active compounds read low 1.01 | S. cerevisiae deletion strains, locus YMR078C, strain ctf18, active compounds read low 1.02 | S. cerevisiae deletion strains, locus YMR223W, strain ubp8, active compounds read low 1.03 | S. cerevisiae deletion strains, locus YMR263W, strain SAP30, active compounds read low 1.01 | S. cerevisiae deletion strains, locus YMR307W, strain GAS1, active compounds read low 1.06 | S. cerevisiae deletion strains, locus YNL067W, strain RPL9B, active compounds read low 1.01 | S. cerevisiae deletion strains, locus YNL128W, strain TEP1, active compounds read low 0.967 | S. cerevisiae deletion strains, locus YNL153C, strain GIM3, active compounds read low 1 | S. cerevisiae deletion strains, locus YNL233W, strain BNI4, active compounds read low 1.02 | S. cerevisiae deletion strains, locus YNL250W, strain rad50, active compounds read low 1.01 | S. cerevisiae deletion strains, locus YNL271C, strain bni1, active compounds read low 1.01 | S. cerevisiae deletion strains, locus YNL298W, strain CLA4, active compounds read low 1.03 | S. cerevisiae deletion strains, locus YNL307C, strain MCK1, active compounds read low 1.03 | S. cerevisiae deletion strains, locus YNL322C, strain KRE1, active compounds read low 1 | S. cerevisiae deletion strains, locus YNR052C, strain pop2, active compounds read low 1.02 | S. cerevisiae deletion strains, locus YOL006C, strain TOP1, active compounds read low 1.1 | S. cerevisiae deletion strains, locus YOL012C, strain htz1 0.785 | S. cerevisiae deletion strains, locus YOL147C, strain pex11, active compounds read low 1.01 | S. cerevisiae deletion strains, locus YOR061W, strain CKA2, active compounds read low 1.01 | S. cerevisiae deletion strains, locus YOR069W, strain VPS5, active compounds read low 1.02 | S. cerevisiae deletion strains, locus YOR136W, strain idh2, active compounds read low 1.02 | S. cerevisiae deletion strains, locus YOR144C, strain elg1, active compounds read low 1.01 | S. cerevisiae deletion strains, locus YOR184W, strain ser1, active compounds read low 1.05 | S. cerevisiae deletion strains, locus YOR316C, strain cot1, active compounds read low 1.02 | S. cerevisiae deletion strains, locus YPL055C, strain LGE1, active compounds read low 0.99 | S. cerevisiae deletion strains, locus YPL241C, strain CIN2, active compounds read low 1 | S. cerevisiae deletion strains, locus YPR119W, strain clb2, active compounds read low 1 | S. cerevisiae deletion strains, locus YPR141C, strain kar3, active compounds read low 1.01 | S. cerevisiae deletion strains, locus YPR163C, strain tif3, active compounds read low 1.03 | S. cerevisiae deletion strains, locus YPR167C, strain met16, active compounds read low 1.01 | S. cerevisiae deletion strains, strain wtn01, active compounds read low 1.01 | S. cerevisiae strains, strain wild type, active compounds read low 1
